Data reported in PubChem BioAssay.
Calls of active or inactive are those of the source.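 The calls were made as follows, unless noted: active = compound raising the membrane signal above positive-control mean plus 3 SD in both repeats, and a primary screen hit; inactive = the rest.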

Molecular target: Short transient receptor potential channel 6 (Mus musculus) (UniProt Q61143)
Assay: TRPC6 potentiation by TRPC4 potentiator hits, confirmation, selectivity assay for TRPC4 potentiator project, HEK293 cells, membrane potential dye, duplicate (AID 434952)
Conditions: HEK293 TRPC6, membrane potential dye fluorescence, at 10 µM, maximal acetylcholine added after compound

Short transient receptor potential channel 6 (Mus musculus), sequence (Q61143 whole entry, looked up): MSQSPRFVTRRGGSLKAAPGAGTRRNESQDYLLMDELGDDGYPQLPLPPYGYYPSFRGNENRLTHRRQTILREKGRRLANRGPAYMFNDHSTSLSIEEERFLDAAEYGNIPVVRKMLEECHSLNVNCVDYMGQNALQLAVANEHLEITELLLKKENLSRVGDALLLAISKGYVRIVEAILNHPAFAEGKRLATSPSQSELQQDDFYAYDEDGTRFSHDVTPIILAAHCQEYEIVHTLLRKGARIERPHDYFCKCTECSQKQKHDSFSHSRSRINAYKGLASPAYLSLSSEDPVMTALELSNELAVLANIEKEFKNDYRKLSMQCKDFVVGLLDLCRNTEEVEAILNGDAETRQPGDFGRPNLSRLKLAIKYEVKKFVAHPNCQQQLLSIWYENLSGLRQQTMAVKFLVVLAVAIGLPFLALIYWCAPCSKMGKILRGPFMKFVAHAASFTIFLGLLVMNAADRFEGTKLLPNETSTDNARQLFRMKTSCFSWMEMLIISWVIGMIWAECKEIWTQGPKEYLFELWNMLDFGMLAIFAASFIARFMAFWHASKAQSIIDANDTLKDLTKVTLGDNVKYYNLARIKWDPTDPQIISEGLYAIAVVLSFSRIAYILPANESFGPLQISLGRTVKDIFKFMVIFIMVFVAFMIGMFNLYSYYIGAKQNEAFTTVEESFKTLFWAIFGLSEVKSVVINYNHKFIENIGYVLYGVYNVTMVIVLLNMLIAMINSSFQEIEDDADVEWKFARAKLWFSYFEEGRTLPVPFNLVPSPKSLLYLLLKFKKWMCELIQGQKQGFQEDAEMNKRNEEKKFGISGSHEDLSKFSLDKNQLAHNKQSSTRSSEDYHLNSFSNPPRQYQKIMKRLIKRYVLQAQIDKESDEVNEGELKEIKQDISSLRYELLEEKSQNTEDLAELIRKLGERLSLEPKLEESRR

SMILES	outcome
CC(C)C(NC(=O)c1ccc(C(C)(C)C)cc1)C(=O)NCC(c1ccccc1)N(C)C (stereo not drawn)	inactive
CN(C)CCCN(C(=O)c1ccc(S(=O)(=O)N2CCCC2)cc1)c1nc2c(F)cc(F)cc2s1	inactive
CCC1CCCCN1CCN1C(=O)C2C(C(=O)Nc3ccc(OC)cc3)C3C=CC2(O3)C1C(=O)NC1CCCCC1 (stereo not drawn)	inactive
Cc1cc(Nc2ccc(C)c(C)c2)c2ccccc2n1	inactive
CCCc1nc2ccccc2n1Cc1ccccc1OC	inactive
CCCCOc1ccc(Nc2cc(Cl)ccc2C(=O)O)cn1	inactive
N#Cc1c(N)sc2c1CCCCCC2	inactive
Cc1cc(OCc2cc(C(=O)NCCN3CCCCC3CO)no2)cc(C)c1Cl (stereo not drawn)	inactive
Cc1cccc(C)c1-n1cccc1/C=C1\SC(=S)N(c2cccc(C(=O)O)c2)C1=O	inactive
Clc1ccc(COc2ccccc2CNCc2cccnc2)cc1	inactive
C=CCOc1ccc(C2CC(C)=NN2c2ccccc2)cc1 (stereo not drawn)	inactive
CCCCN=C(Nc1ccc(Cl)cc1)c1cccnc1	inactive
OCc1ccccc1CNCc1ccccc1	inactive
Cc1ccc(Nc2cc(C)nc3ccc(C)cc23)cc1	inactive
C=CCSc1nnc2n(-c3ccccc3OC)c(=O)c3c4c(sc3n12)CCC4	inactive
Cc1ccc(NC(=O)CN2CCc3ccccc3C2)cc1F	inactive
c1ccc(CN2CCN(Cc3c[nH]c4ccccc34)CC2)cc1	inactive
OCCNc1nc2ccccc2n1CCN1CCCCC1	inactive
COc1ccc(NC(=O)c2c[nH]n3c(=O)cc(C4CCN(C(=O)OC(C)(C)C)CC4)nc23)cc1Cl	inactive
CC1CCCN1CC#CC(O)(c1ccccc1)c1ccccc1 (stereo not drawn)	inactive

SMILES	outcome
CCOC(=O)c1c(N)sc(C(O)(C(F)(F)F)C(F)(F)F)c1-c1ccccc1	inactive
CCCCN(Cc1ccccc1)C(=O)C1CCN(Cc2sccc2C)CC1	inactive
CCc1ccc2nc3nc(C)cc(C)c3c(N)c2c1	inactive
Cc1ccc(C)c(S(=O)(=O)/N=C2\C=C(NS(=O)(=O)c3ccccc3)C(=O)c3ccccc32)c1	inactive
Cc1ccn2c(-c3csc(NCc4ccco4)n3)c(C)nc2c1	inactive
CCCCC(=O)N(c1ccc(C(=O)O)cc1)c1nc(-c2ccc(Cl)cc2)c(CC)s1	inactive
CC(=O)c1ccc2c(c1)N(C)c1ccccc1S2	inactive
Cc1ccc2c(c1)N(C(=O)CCC(=O)Nc1ccccc1Br)CC(C)O2 (stereo not drawn)	inactive
OCC1(CCCc2ccccc2)CCN(Cc2cc(F)ccc2F)CC1	inactive
CC(C)c1ccc(S(=O)(=O)/N=C2\C=C(NS(=O)(=O)c3ccccc3)C(=O)c3ccccc32)cc1	inactive
Cc1cc(NCc2ccccc2)nc(N2CCOCC2)n1	inactive
CCOc1ccc(NC(=O)c2c[nH]n3c(=O)cc(C4CCN(C(=O)OC(C)(C)C)CC4)nc23)cc1	inactive
COCCn1c(SCc2cc(C(C)=O)ccc2OC)nc2cc(Cl)ccc2c1=O	inactive
CCc1cc(C(c2cccc(OC)c2)N2CCOCC2)c(NC(=O)c2ccccc2)s1 (stereo not drawn)	inactive
CC(=O)Nc1ccc(S(=O)(=O)NC2=C(N3CCN(Cc4ccccc4)CC3)C(=O)c3ccccc3C2=O)cc1	inactive
COc1ccc(C2=NN(C(=O)c3ccccc3)C(c3ccc(OC)c(OC)c3)C2)c(O)c1 (stereo not drawn)	inactive
COc1cccc(CNC(=O)CCC2CCCN(Cc3cc(Cl)ccc3O)C2)c1 (stereo not drawn)	inactive
Cc1c(CN2CCC(n3nccc3NC(=O)CCc3ccccc3)CC2)cnn1C	inactive
CCOC(=O)C(C)Sc1nc2c(c(=O)[nH]c(=O)n2C)n1Cc1ccc(Cl)cc1 (stereo not drawn)	inactive

Molecular target: Short transient receptor potential channel 4 (Mus musculus) (UniProt Q9QUQ5)
Assay: calcium flux activators in TRPC4/5HT1a cells, counter-screen for TRPC4 activator project, cell-based, second counter screen, HEK293 TRPC4/5HT1a, Fluo-4 (AID 434977;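 active = calcium signal rise above buffer-control mean plus 5 SD in both duplicates, and also a hit in the primary screen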)
Conditions: Fluo-4 calcium flux, at 10 µM

SMILES	outcome
CC(C)C(NC(=O)c1ccc(C(C)(C)C)cc1)C(=O)NCC(c1ccccc1)N(C)C (stereo not drawn)	inactive
CN(C)CCCN(C(=O)c1ccc(S(=O)(=O)N2CCCC2)cc1)c1nc2c(F)cc(F)cc2s1	inactive
CCC1CCCCN1CCN1C(=O)C2C(C(=O)Nc3ccc(OC)cc3)C3C=CC2(O3)C1C(=O)NC1CCCCC1 (stereo not drawn)	inactive
Cc1cc(Nc2ccc(C)c(C)c2)c2ccccc2n1	inactive
CCCc1nc2ccccc2n1Cc1ccccc1OC	inactive
CCCCOc1ccc(Nc2cc(Cl)ccc2C(=O)O)cn1	inactive
N#Cc1c(N)sc2c1CCCCCC2	inactive
Cc1cc(OCc2cc(C(=O)NCCN3CCCCC3CO)no2)cc(C)c1Cl (stereo not drawn)	inactive
Cc1cccc(C)c1-n1cccc1/C=C1\SC(=S)N(c2cccc(C(=O)O)c2)C1=O	inactive
Clc1ccc(COc2ccccc2CNCc2cccnc2)cc1	inactive
C=CCOc1ccc(C2CC(C)=NN2c2ccccc2)cc1 (stereo not drawn)	inactive
CCCCN=C(Nc1ccc(Cl)cc1)c1cccnc1	inactive
OCc1ccccc1CNCc1ccccc1	inactive
Cc1ccc(Nc2cc(C)nc3ccc(C)cc23)cc1	inactive
C=CCSc1nnc2n(-c3ccccc3OC)c(=O)c3c4c(sc3n12)CCC4	inactive
Cc1ccc(NC(=O)CN2CCc3ccccc3C2)cc1F	inactive
c1ccc(CN2CCN(Cc3c[nH]c4ccccc34)CC2)cc1	inactive
OCCNc1nc2ccccc2n1CCN1CCCCC1	inactive
COc1ccc(NC(=O)c2c[nH]n3c(=O)cc(C4CCN(C(=O)OC(C)(C)C)CC4)nc23)cc1Cl	inactive
CC1CCCN1CC#CC(O)(c1ccccc1)c1ccccc1 (stereo not drawn)	inactive

SMILES	outcome
CCOC(=O)c1c(N)sc(C(O)(C(F)(F)F)C(F)(F)F)c1-c1ccccc1	inactive
CCCCN(Cc1ccccc1)C(=O)C1CCN(Cc2sccc2C)CC1	inactive
CCc1ccc2nc3nc(C)cc(C)c3c(N)c2c1	inactive
Cc1ccc(C)c(S(=O)(=O)/N=C2\C=C(NS(=O)(=O)c3ccccc3)C(=O)c3ccccc32)c1	inactive
Cc1ccn2c(-c3csc(NCc4ccco4)n3)c(C)nc2c1	inactive
CCCCC(=O)N(c1ccc(C(=O)O)cc1)c1nc(-c2ccc(Cl)cc2)c(CC)s1	inactive
CC(=O)c1ccc2c(c1)N(C)c1ccccc1S2	inactive
Cc1ccc2c(c1)N(C(=O)CCC(=O)Nc1ccccc1Br)CC(C)O2 (stereo not drawn)	inactive
OCC1(CCCc2ccccc2)CCN(Cc2cc(F)ccc2F)CC1	inactive
CC(C)c1ccc(S(=O)(=O)/N=C2\C=C(NS(=O)(=O)c3ccccc3)C(=O)c3ccccc32)cc1	inactive
Cc1cc(NCc2ccccc2)nc(N2CCOCC2)n1	inactive
CCOc1ccc(NC(=O)c2c[nH]n3c(=O)cc(C4CCN(C(=O)OC(C)(C)C)CC4)nc23)cc1	inactive
COCCn1c(SCc2cc(C(C)=O)ccc2OC)nc2cc(Cl)ccc2c1=O	inactive
CCc1cc(C(c2cccc(OC)c2)N2CCOCC2)c(NC(=O)c2ccccc2)s1 (stereo not drawn)	inactive
CC(=O)Nc1ccc(S(=O)(=O)NC2=C(N3CCN(Cc4ccccc4)CC3)C(=O)c3ccccc3C2=O)cc1	inactive
COc1ccc(C2=NN(C(=O)c3ccccc3)C(c3ccc(OC)c(OC)c3)C2)c(O)c1 (stereo not drawn)	inactive
COc1cccc(CNC(=O)CCC2CCCN(Cc3cc(Cl)ccc3O)C2)c1 (stereo not drawn)	inactive
Cc1c(CN2CCC(n3nccc3NC(=O)CCc3ccccc3)CC2)cnn1C	inactive
CCOC(=O)C(C)Sc1nc2c(c(=O)[nH]c(=O)n2C)n1Cc1ccc(Cl)cc1 (stereo not drawn)	inactive
